Shown are actives, neighbours in structure and some others; about 15% of the full set was active somewhere.
ALOX12 inh: inhibitors of human 12S-lipoxygenase ALOX12. purified 12hLO, xylenol orange hydroperoxide absorbance. AID 1671190. hit rate 1.1% among 580,000. P18054. Potency, µM (series often up to 108 µM), for inactives: at the top dose activity change, negative = inhibition, actives largely listed as inhibitors
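Hydroperoxide product was detected by ferrous iron/xylenol orange as the 573 to 405 nm absorbance ratio. Arachidonic acid at 40 uM (final) was turned over for 30 min at room temperature by 150 nM human 12hLO, pH 7.0 Hepes buffer, after 15 min compound preincubation.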
ELG1 repair inh: ELG1-dependent DNA repair inhibition; HEK293T ELG1-luciferase reporter, luminescence, 16 h; DNA damage induced by 5-fluorouridine; AID 504467; hit rate 2.3% among 330,000; Potency, µM (doses to about 46.1 µM), without a hit: at the highest dose activity change, negative = inhibition, most hits filed as inhibitors; further: nearly all actives have a fitted effect of over 55% in size
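Luminescence from the luciferase reporter, measured 30 min after ONE-Glo reagent at room temperature, was the read-out. Beforehand, 2,000 cells per well were exposed for 16 hr at 37 °C to 5-fluorouridine together with compound or vehicle.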
RORgamma inh: ROR gamma (mouse) transcription inhibition | Drosophila S2 Gal4-RORgamma UAS-luciferase reporter, 20 h | hit rate 5.4% among 310,000 | Potency, µM (titrated, usually from 53.6 µM), without a hit: at the highest dose activity change, negative = inhibition, hits mostly inhibitors; further: nearly all actives have a fitted effect of over 60% in size
Target sequence (P51450 whole entry, looked up, the tested form may be a part): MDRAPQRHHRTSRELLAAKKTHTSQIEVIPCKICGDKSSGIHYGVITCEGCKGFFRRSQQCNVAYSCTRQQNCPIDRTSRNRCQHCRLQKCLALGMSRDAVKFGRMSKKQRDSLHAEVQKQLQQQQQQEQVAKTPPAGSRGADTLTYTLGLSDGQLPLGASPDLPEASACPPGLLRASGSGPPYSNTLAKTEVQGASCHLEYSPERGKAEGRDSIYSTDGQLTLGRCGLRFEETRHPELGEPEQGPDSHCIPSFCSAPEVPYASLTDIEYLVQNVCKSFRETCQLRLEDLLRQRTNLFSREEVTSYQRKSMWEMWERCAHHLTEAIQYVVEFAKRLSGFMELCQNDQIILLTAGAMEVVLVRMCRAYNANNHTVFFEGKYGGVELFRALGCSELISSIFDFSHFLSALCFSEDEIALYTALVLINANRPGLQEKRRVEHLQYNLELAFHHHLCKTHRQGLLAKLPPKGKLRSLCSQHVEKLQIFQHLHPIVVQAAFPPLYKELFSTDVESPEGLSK
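Luminescence from a UAS-regulated Photinus luciferase reporter in stably transfected Drosophila Schneider cells is measured; decreased signal marks ROR gamma inhibition. Fusion expression is induced by 700 uM copper sulfate for 20 hr.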
DT40 TDP1 CPT: growth inhibition of DT40 Tdp1-/-;hTDP1 cells with camptothecin (screen for TDP1 inhibitors). chicken DT40 Tdp1-/-;hTDP1 cells + 20 nM CPT, ATP luminescence, 48 h. Potency, µM (top dose mostly 46.2 µM), without a hit: at the top dose activity change, negative = growth inhibition, usual class: inhibitors. hit rate 12% among 420,000; further: nearly all actives have a fitted effect of over 55% in size
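Chicken DT40 Tdp1-/- cells complemented with human TDP1, 400 cells/well, exposed to compounds plus 20 nM camptothecin for at least 48 h at 37 C; viability read as ATP content by CellTiter-Glo luminescence.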
Gal4-VP16 FLuc: counter-screen for ROR gamma inhibitors: Gal4-VP16 reporter; Drosophila S2 Gal4-VP16 UAS-luciferase, luminescence, 20 h; Potency, µM (highest dose often 53.6 µM), inactives show at the top dose activity, negative = inhibition, usual class: inhibitors; hit rate 3.5% among 310,000; AID 2546;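 further: Gal4-VP16 expression switched on by copper sulfate through the metallothionein promoter; nearly all actives have a fitted effect of over 50% in size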
DT40 TDP1 no CPT: qHTS for Inhibitors of human tyrosyl-DNA phosphodiesterase 1 (TDP1): qHTS in cells in absence of CPT; DT40 Tdp1-/- hTDP1 cells, no CPT, ATP luminescence, 48 h; Potency, µM (highest dose often 46.2 µM), for inactives: at the top dose activity change, negative = growth inhibition, hits mostly inhibitors; hit rate 15% among 420,000; AID 686978, 2013; further: nearly all actives have a fitted effect of over 55% in size
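Seeded 400 DT40-hTDP1 cells/well (vehicle DMSO, no 20 nM CPT); pinned compounds; ≥48 hr at 37 °C; CellTiter-Glo luminescence as viability measure.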
* hit, by the source's call; i = inactive; ? = inconclusive; / = no result shown. The call rests on the fitted dose curve; in most records, active means well fitted curve in the direction sought with a large enough effect; inconclusive means small, poorly fitted or top-dose-only effect, or another doubt; inactive means no such curve, though single readings can be large; an effect the other way counts as inactive or inconclusive. On the % scale 0 is the no-effect control and ±100 the full control effect; potency means the concentration at half of the fitted maximal effect.

SMILES | ALOX12 inh | ELG1 repair inh | RORgamma inh | DT40 TDP1 CPT | Gal4-VP16 FLuc | DT40 TDP1 no CPT
CCOc1ccc(NS(=O)(=O)c2ccc(NC(=S)NC(=O)CC(C)C)cc2)cc1 | ? | ? | ? | ? | -9% | ?
CCOC(=O)c1c(-c2ccc(OC)cc2)csc1NC(=O)CNC(C)(C)C | 1% | / | / | / | / | /
CCOC(=O)NNc1ccccc1 | ? | ? | -2% | 5% | -4% | 0%
CNC(=O)[C@@H]1CN(C(=O)c2ccc3cc[nH]c3c2)C[C@H]1C1CCN(C)CC1 | -2% | / | / | / | / | /
Cc1ccc(C)c(CN2CCc3nc(N(C)Cc4cccnc4)[nH]c(=O)c3CC2)c1 | 4% | / | / | / | / | /
Cc1c(-c2ccc(Cl)cc2)c(=O)oc2c(CN3CCOCC3)c(O)ccc12 | ? | / | / | ? | / | 21µM*
c1ccc(OCCCCn2cnc3ccccc32)cc1 | i | 0% | 13µM* | ? | ? | 18µM*
O=C(NCc1ccco1)c1ccc2c(=O)n(CC3CCCO3)c(=S)[nH]c2c1 (configuration not stated) | 0% | 13µM* | ? | -27% | 1% | -18%
CC1=C(C(=O)N2CCCCC2)C(c2cc(Br)ccc2F)C2=C(CCCC2=O)N1 (configuration not stated) | -6% | / | / | / | / | /
COc1cc(/C=C(/C#N)c2nc3ccccc3[nH]2)ccc1OCc1ccc(C(=O)O)o1 | ? | 2% | 14% | -3% | -4% | -10%
COc1cccc2cc(C(=O)NCc3ccccc3)c(=N)oc12 | -25% | ? | -15% | 21µM* | -2% | ?
Cc1ccsc1/C=N/NC(=O)c1ccc([N+](=O)[O-])cc1 | 9% | 10% | 1µM* | -9% | 4.5µM* | ?
COc1ccccc1NC(=O)Nc1nc(C(N)C(C)C)cs1 (configuration not stated) | 4% | / | / | ? | / | 21µM*
Cc1c(-c2ccccc2)nc2ccccc2c1C(=O)OCC(=O)NC(C)C | 20% | / | / | / | / | /
CCOc1cc(=O)n2c(c1C(=O)N(CC)Cc1ccncc1)CCCCC2 | 58% | / | / | / | / | /
CCN(CC)C(=O)c1ccc2c(=O)n(Cc3cccc(Br)c3)c(=S)[nH]c2c1 | -2% | ? | 7.1µM* | 23µM* | 13µM* | 15µM*
CCCCc1c(-c2ccccc2OC)ncn1Cc1cccc(OC)c1 | 0% | / | / | / | / | /
CC(C)c1cc(C(=O)Nc2ccc(C(=O)N(C)C)cc2)c2ccccc2n1 | 65% | / | / | / | / | /
Oc1cccc2c(NC(=S)Nc3ccc(SC(F)F)cc3)cccc12 | ? | -1% | 6.3µM* | ? | 7.9µM* | ?
O=C(Nc1ccccc1)c1cnc(N2CCN(Cc3cccc(C(F)(F)F)c3)C2=O)o1 | -2% | / | / | / | / | /
O=C1Cc2c([nH]c3ccc(Br)cc23)-c2ccccc2N1 | ? | / | -5% | ? | 25µM* | ?
Cc1ccc(C)n1-c1nnc(N2CCCC(C(=O)NCc3cccc(Cl)c3)C2)s1 (configuration not stated) | -17% | / | / | 21µM* | / | 12µM*
O=C1NCCCCCCN(C(=O)COc2ccc(F)cc2)[C@H]2CCCC[C@@H]12 | 38% | / | / | / | / | /
CC(C)n1cc(C(=O)c2cc(Br)ccc2O)cc(C#N)c1=O | -20% | -28% | 33% | ? | -27% | 18µM*
CN(C)c1ccc(C(=S)Nc2ccccc2)cc1 | -14% | ? | 13µM* | ? | ? | 16µM*
SMILES | ALOX12 inh | ELG1 repair inh | RORgamma inh | DT40 TDP1 CPT | Gal4-VP16 FLuc | DT40 TDP1 no CPT
Nc1c(C(=O)Nc2ccccc2)nnn1-c1ccc2c(c1)OCCO2 | 9% | ? | 10µM* | -8% | ? | ?
CN(C)CCCN(Cc1ccccc1)C(=S)Nc1ccc(F)c(Cl)c1 | 0% | 11% | -4% | -27% | 9% | 18µM*
CCOC(=O)c1cnc(-n2nc(C)cc2C)nc1NC | -4% | -10% | 1.6µM* | ? | 5.6µM* | ?
COc1ccc(NC(=O)C(c2ccccc2)n2c(=O)c(-c3ccco3)nc3ccccc32)cc1 (configuration not stated) | -20% | / | / | 10µM* | / | 9.2µM*
CC(C)(C)c1csc(NC(=O)c2ccccc2O)n1 | ? | ? | ? | -23% | 2.5µM* | ?
O=c1c(-c2ccc(O)cc2)coc2cc(O)cc(O)c12 | ? | ? | ? | 13µM* | 5% | 12µM*
CCOC(=O)[C@H]1[C@H]2COc3ccc(Br)cc3[C@@H]2N2C(=O)N(c3ccc(F)cc3)C(=O)[C@@]12C | -7% | -8% | / | 18µM* | / | ?
Cc1ncc(CN2CCCC(C(=O)Nc3ccc(-c4ccco4)cc3)C2)n1C (configuration not stated) | i | -3% | 5% | ? | 24% | 21µM*
COc1ccccc1CCC(=O)NNC(=O)c1cccs1 | 5% | 20% | / | 6% | / | -18%
CCCc1nn2c(=O)cc(COc3cccc(NC(=O)c4cccs4)c3)nc2s1 | 9% | / | / | / | / | /
CCN(CC(=O)Nc1ccccc1OC)C(=O)Cc1nc(-c2ccccc2)oc1C | 6% | / | / | / | / | /
C=CCNC(=O)Nc1ccc(CC#N)cc1 | -2% | / | / | / | / | /
COc1ccccc1CN1CCN(Cc2nc(-c3ccccc3)no2)CC1 | -1% | ? | -4% | -10% | -16% | 0%
COc1ccc(C(=O)N2CCC[C@H]2c2nc(-c3ccc(OC)c(OC)c3)no2)c(OC)c1 | 25% | / | / | / | / | /
